# Target: AgAbp1
# Assay: SPOT peptide array binding signal intensity (averaged, normalized) (arbitrary units (background-subtracted, floor 0; scale differs between SH3 domains)); higher = stronger binding of the SH3 domain to the peptide
# Outline: (§1)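 Binding signal is given in arbitrary units that differ between domains and is the normalized, background-subtracted spot intensity averaged across replicates. Each GST-SH3 fusion from one of four yeast species was made in E. coli BL21(DE3), purified on glutathione Sepharose and incubated at 10 μg/ml overnight at 4°C on cellulose-bound synthetic 15-mer peptides in which cysteines were replaced by serines. Detection used anti-GST antibody, an HRP anti-mouse secondary and luminol, followed by imaging and Genespotter quantification.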
row,Binder,SPOT peptide array binding signal intensity
1,KTRLRPAFIQQLWSS,12

# Target: AgBbc1
# Assay: as above
# Outline: as §1
row,Binder,SPOT peptide array binding signal intensity
1,KTRLRPAFIQQLWSS,18.8

# Target: AgBem1-D1
# Assay: as above
# Outline: as §1
row,Binder,SPOT peptide array binding signal intensity
1,KTRLRPAFIQQLWSS,181

# Target: AgBzz1-D1
# Assay: as above
# Outline: as §1
row,Binder,SPOT peptide array binding signal intensity
1,KTRLRPAFIQQLWSS,82.5

# Target: AgBzz1-D2
# Assay: as above
# Outline: as §1
row,Binder,SPOT peptide array binding signal intensity
1,KTRLRPAFIQQLWSS,32.5

# Target: AgCyk3
# Assay: as above
# Outline: as §1
row,Binder,SPOT peptide array binding signal intensity
1,KTRLRPAFIQQLWSS,1

# Target: AgFus1
# Assay: as above
# Outline: as §1
row,Binder,SPOT peptide array binding signal intensity
1,KTRLRPAFIQQLWSS,286

# Target: AgHof1
# Assay: as above
# Outline: as §1
row,Binder,SPOT peptide array binding signal intensity
1,KTRLRPAFIQQLWSS,45.5

# Target: AgHse1
# Assay: as above
# Outline: as §1
row,Binder,SPOT peptide array binding signal intensity
1,KTRLRPAFIQQLWSS,630

# Target: AgLsb1
# Assay: as above
# Outline: as §1
row,Binder,SPOT peptide array binding signal intensity
1,KTRLRPAFIQQLWSS,1

# Target: AgLsb4
# Assay: as above
# Outline: as §1
row,Binder,SPOT peptide array binding signal intensity
1,KTRLRPAFIQQLWSS,29.5

# Target: AgMyo5
# Assay: as above
# Outline: as §1
row,Binder,SPOT peptide array binding signal intensity
1,KTRLRPAFIQQLWSS,3

# Target: AgNbp2
# Assay: as above
# Outline: as §1
row,Binder,SPOT peptide array binding signal intensity
1,KTRLRPAFIQQLWSS,94.5

# Target: AgRvs167
# Assay: as above
# Outline: as §1
row,Binder,SPOT peptide array binding signal intensity
1,KTRLRPAFIQQLWSS,2.83

# Target: AgSho1
# Assay: as above
# Outline: as §1
row,Binder,SPOT peptide array binding signal intensity
1,KTRLRPAFIQQLWSS,12

# Target: AgSla1-D1-D2
# Assay: as above
# Outline: as §1
row,Binder,SPOT peptide array binding signal intensity
1,KTRLRPAFIQQLWSS,18

# Target: AgSla1-D3
# Assay: as above
# Outline: as §1
row,Binder,SPOT peptide array binding signal intensity
1,KTRLRPAFIQQLWSS,19.8

# Target: CaAbp1-D1
# Assay: as above
# Outline: as §1
row,Binder,SPOT peptide array binding signal intensity
1,KTRLRPAFIQQLWSS,130

# Target: CaAbp1-D2
# Assay: as above
# Outline: as §1
row,Binder,SPOT peptide array binding signal intensity
1,KTRLRPAFIQQLWSS,38.5

# Target: CaBbc1
# Assay: as above
# Outline: as §1
row,Binder,SPOT peptide array binding signal intensity
1,KTRLRPAFIQQLWSS,82.5

# Target: CaBem1-D1
# Assay: as above
# Outline: as §1
row,Binder,SPOT peptide array binding signal intensity
1,KTRLRPAFIQQLWSS,46

# Target: CaBzz1-D1
# Assay: as above
# Outline: as §1
row,Binder,SPOT peptide array binding signal intensity
1,KTRLRPAFIQQLWSS,58.5

# Target: CaBzz1-D2
# Assay: as above
# Outline: as §1
row,Binder,SPOT peptide array binding signal intensity
1,KTRLRPAFIQQLWSS,59

# Target: CaCyk3
# Assay: as above
# Outline: as §1
row,Binder,SPOT peptide array binding signal intensity
1,KTRLRPAFIQQLWSS,6

# Target: CaFus1
# Assay: as above
# Outline: as §1
row,Binder,SPOT peptide array binding signal intensity
1,KTRLRPAFIQQLWSS,912

# Target: CaHof1
# Assay: as above
# Outline: as §1
row,Binder,SPOT peptide array binding signal intensity
1,KTRLRPAFIQQLWSS,2

# Target: CaHse1
# Assay: as above
# Outline: as §1
row,Binder,SPOT peptide array binding signal intensity
1,KTRLRPAFIQQLWSS,10.8

# Target: CaLsb1
# Assay: as above
# Outline: as §1
row,Binder,SPOT peptide array binding signal intensity
1,KTRLRPAFIQQLWSS,0.5

# Target: CaLsb4
# Assay: as above
# Outline: as §1
row,Binder,SPOT peptide array binding signal intensity
1,KTRLRPAFIQQLWSS,14

# Target: CaMyo5
# Assay: as above
# Outline: as §1
row,Binder,SPOT peptide array binding signal intensity
1,KTRLRPAFIQQLWSS,4

# Target: CaNbp2
# Assay: as above
# Outline: as §1
row,Binder,SPOT peptide array binding signal intensity
1,KTRLRPAFIQQLWSS,338

# Target: CaRvs167
# Assay: as above
# Outline: as §1
row,Binder,SPOT peptide array binding signal intensity
1,KTRLRPAFIQQLWSS,17.3

# Target: CaRvs167-3
# Assay: as above
# Outline: as §1
row,Binder,SPOT peptide array binding signal intensity
1,KTRLRPAFIQQLWSS,2

# Target: CaSho1
# Assay: as above
# Outline: as §1
row,Binder,SPOT peptide array binding signal intensity
1,KTRLRPAFIQQLWSS,338

# Target: CaSla1-D1-D2
# Assay: as above
# Outline: as §1
row,Binder,SPOT peptide array binding signal intensity
1,KTRLRPAFIQQLWSS,≤ 0

# Target: CaSla1-D3
# Assay: as above
# Outline: as §1
row,Binder,SPOT peptide array binding signal intensity
1,KTRLRPAFIQQLWSS,9.5

# Target: ScAbp1
# Assay: as above
# Outline: as §1
row,Binder,SPOT peptide array binding signal intensity
1,KTRLRPAFIQQLWSS,17

# Target: ScBbc1
# Assay: as above
# Outline: as §1
row,Binder,SPOT peptide array binding signal intensity
1,KTRLRPAFIQQLWSS,6.25

# Target: ScBem1-D1
# Assay: as above
# Outline: as §1
row,Binder,SPOT peptide array binding signal intensity
1,KTRLRPAFIQQLWSS,60

# Target: ScBzz1-D1
# Assay: as above
# Outline: as §1
row,Binder,SPOT peptide array binding signal intensity
1,KTRLRPAFIQQLWSS,29.5

# Target: ScBzz1-D2
# Assay: as above
# Outline: as §1
row,Binder,SPOT peptide array binding signal intensity
1,KTRLRPAFIQQLWSS,82.5

# Target: ScCyk3
# Assay: as above
# Outline: as §1
row,Binder,SPOT peptide array binding signal intensity
1,KTRLRPAFIQQLWSS,47

# Target: ScFus1
# Assay: as above
# Outline: as §1
row,Binder,SPOT peptide array binding signal intensity
1,KTRLRPAFIQQLWSS,170

# Target: ScHof1
# Assay: as above
# Outline: as §1
row,Binder,SPOT peptide array binding signal intensity
1,KTRLRPAFIQQLWSS,5.75

# Target: ScHse1
# Assay: as above
# Outline: as §1
row,Binder,SPOT peptide array binding signal intensity
1,KTRLRPAFIQQLWSS,1510

# Target: ScLsb1
# Assay: as above
# Outline: as §1
row,Binder,SPOT peptide array binding signal intensity
1,KTRLRPAFIQQLWSS,≤ 0

# Target: ScLsb2
# Assay: as above
# Outline: as §1
row,Binder,SPOT peptide array binding signal intensity
1,KTRLRPAFIQQLWSS,≤ 0

# Target: ScLsb3
# Assay: as above
# Outline: as §1
row,Binder,SPOT peptide array binding signal intensity
1,KTRLRPAFIQQLWSS,74.5

# Target: ScLsb4
# Assay: as above
# Outline: as §1
row,Binder,SPOT peptide array binding signal intensity
1,KTRLRPAFIQQLWSS,1.5

# Target: ScMyo3
# Assay: as above
# Outline: as §1
row,Binder,SPOT peptide array binding signal intensity
1,KTRLRPAFIQQLWSS,10

# Target: ScMyo5
# Assay: as above
# Outline: as §1
row,Binder,SPOT peptide array binding signal intensity
1,KTRLRPAFIQQLWSS,3.5

# Target: ScNbp2
# Assay: as above
# Outline: as §1
row,Binder,SPOT peptide array binding signal intensity
1,KTRLRPAFIQQLWSS,121

# Target: ScPex13
# Assay: as above
# Outline: as §1
row,Binder,SPOT peptide array binding signal intensity
1,KTRLRPAFIQQLWSS,6.25

# Target: ScRvs167
# Assay: as above
# Outline: as §1
row,Binder,SPOT peptide array binding signal intensity
1,KTRLRPAFIQQLWSS,13

# Target: ScSho1
# Assay: as above
# Outline: as §1
row,Binder,SPOT peptide array binding signal intensity
1,KTRLRPAFIQQLWSS,431

# Target: ScSla1-D1-D2
# Assay: as above
# Outline: as §1
row,Binder,SPOT peptide array binding signal intensity
1,KTRLRPAFIQQLWSS,36

# Target: ScSla1-D3
# Assay: as above
# Outline: as §1
row,Binder,SPOT peptide array binding signal intensity
1,KTRLRPAFIQQLWSS,27.5

# Target: SpAbp1-D1
# Assay: as above
# Outline: as §1
row,Binder,SPOT peptide array binding signal intensity
1,KTRLRPAFIQQLWSS,54.5

# Target: SpBbc1
# Assay: as above
# Outline: as §1
row,Binder,SPOT peptide array binding signal intensity
1,KTRLRPAFIQQLWSS,4

# Target: SpBzz1-D1
# Assay: as above
# Outline: as §1
row,Binder,SPOT peptide array binding signal intensity
1,KTRLRPAFIQQLWSS,170
